Drawing on PubChem BioAssay AID463173 (ICCB-Longwood Screening Facility, Harvard Medical School, 2010), this text covers survival for 58 compounds.

The campaign covered roughly 52,000 compounds. About 4,300 (8.3%) were called active. Cut-off read from the data, not from the text of the source: active = survival mostly below about 52% (no sharp cut-off); inactive = mostly above about 56%. The entries come from a sample that favours actives as a whole.

This assay relates to DeltatarO mutant. Description: S. aureus survival, RN4220 and DeltatarO strains – OD600, teichoic acid synthesis inhibitors, primary screen (AID 463173). Conditions: S. aureus RN4220 wild type/DeltatarO growth, OD600, 18 h, hits give low values, screened at 18.75 µg/mL (by protocol).
Consider `Cc1ccc(Cn2c(C(=O)O)c(CNCc3ccccc3Cl)c3ccc(C)cc32)cc1`, for which the survival is 58% (inactive).

Turning to `COc1ccc(-c2cc(C(F)(F)F)nc(SCC(=O)NCCc3ccccc3)n2)cc1`, the survival is 121% (inactive).

For `CCc1cccc(C)c1NC(=O)C(CC)Sc1nncn2c1cc1occc12` (stereo not drawn), the survival is 53% (active).

For the compound `COC(=O)c1cnn2c(C(F)(F)F)cc(-c3ccccc3)nc12`, the survival is 68% (inactive).

Consider `Cc1cc(C)n(C(C)CC(=O)Nc2cccc(C#N)c2)n1` (stereo not drawn), for which the survival was 78% (inactive).

Regarding `O=C(Cn1c(=O)n(-c2ccc(Cl)cc2)c(=O)c2sc3ccccc3c21)NC1CCCC1`, the survival is 90% (inactive).

Turning to `O=C(c1ccc2c(c1)CCN2S(=O)(=O)c1ccc(Cl)cc1)N1CCN(c2ccccc2)CC1`, the survival was 58% (inactive).

Turning to `CCN(C(=O)CSc1nc2ncccc2[nH]1)c1ccc(C(C)C)cc1`, the survival is 43% (active).

For the compound `Cc1cc(Nc2ccc(C)c(Cl)c2)n2nc(-c3ccccc3)nc2n1`, the survival is 57% (inactive).

With `Cc1cccc(-n2nc(C)c(C(=O)N3CCN(c4ccccc4)CC3)c2-n2cccc2)c1`, the survival is 66% (inactive).

In the case of `CCOC(=O)c1ccccc1NC(=O)N(Cc1ccc(C)cc1)Cc1cccn1-c1nnc(N2CCCC2=O)s1`, the survival is 118% (inactive).

As for `CSc1cccc(NC(=O)C2CCN(C(=O)c3cnn(-c4ccccc4)c3-n3cccc3)CC2)c1`, the survival is 68% (inactive).

In the case of `CCN(CC)S(=O)(=O)c1ccc2c(c1)N(CC(=O)Nc1c(C)cccc1C)C(=O)C1CCCN21` (stereo not drawn), the survival is 89% (inactive).

Regarding `O=C(Nc1ccc(S(=O)(=O)N2CCCCC2)cc1)C(F)(F)F`, the survival is 58% (active).

For `O=C(NCc1ccco1)C(c1cccs1)N(C(=O)C1COc2ccccc2O1)c1cccc(O)c1` (stereo not drawn), the survival was 63% (inactive).

Consider `COc1ccc(NC(=O)Cn2ccn(-c3ccc(C)c(C)c3)c(=O)c2=O)cc1Cl`, for which the survival was 72% (inactive).

Regarding `O=C(c1ccc2c(c1)N(Cc1ccc(Cl)cc1)C(=O)c1ccccc1S2(=O)=O)N1CCCCCC1`, the survival is 64% (inactive).

Regarding `CN1CCN(c2ncc3c(n2)CCN(Cc2cc(Br)cs2)C3)CC1`, the survival is 109% (inactive).

As for `Cc1ccc(NC(=O)Cn2c(=O)oc3cc(S(=O)(=O)N4CCCCC4)ccc32)c(C)c1`, the survival was 81% (inactive).

Take `Cc1cccc(C)c1NC(=O)CCCn1c(=O)c2cccn2c2ccccc21`: the survival was 55% (inactive).

Regarding `CCOC(=O)c1oc2ccc(S(=O)(=O)n3nc(-c4cc(OC)cc(OC)c4)cc3N)cc2c1C`, the survival was 111% (inactive).

For `Cc1ccc(NC(=O)CN2C=NS(=O)(=O)c3ccccc32)cc1`, the survival is 76% (inactive).

On to `CCOC(=O)c1cc(NC(=O)c2ccc(OC)cc2)c(=O)n2c1oc1ccc(Cl)cc12`, for which the survival is 46% (active).

`Cc1ccc(Nc2nc(C)cs2)cc1`: the survival is 82% (inactive).

Regarding `Cc1ccc(OCc2nc3ccccc3n2Cc2ccccc2Cl)cc1`, the survival was -8% (active).

For the compound `O=C(Nc1ccc(C(=O)OCc2cc(=O)n3ccsc3n2)cc1)c1cccc(F)c1`, the survival is 102% (inactive).

In the case of `COc1ccc(N2C(=O)C(C)C(Cc3ccc(C)cc3)C2=O)cc1` (stereo not drawn), the survival was 103% (inactive).

As for `Cc1ccc(-n2nc3c(=O)n(C(C)C(=O)NCc4ccco4)nc(C)c3c2C)cc1` (stereo not drawn), the survival is 47% (active).

As to `CCOc1ccc(CN(C(=O)c2cc(=O)c3cc(Cl)ccc3o2)C2CCS(=O)(=O)C2)cc1` (stereo not drawn), the survival was 104% (inactive).

With `Cc1ccccc1NC(=O)C(=O)NCC1(c2ccccc2)CCCC1`, the survival is 73% (inactive).

Turning to `Cc1ccc(CSc2ncc(Cl)c(C(=O)Oc3ccc(F)cc3)n2)cc1`, the survival was 77% (inactive).

In the case of `COc1cccc(CSc2nnc(-c3ccc(F)cc3)o2)c1`, the survival is 90% (inactive).

Take `O=C(Cn1ccc2cc(S(=O)(=O)N3CCCCC3)ccc21)NCc1cccc(Cl)c1`: the survival is 117% (inactive).

In the case of `CC1CCC(=O)C(C2(O)C(=O)Nc3ccccc32)C1` (stereo not drawn), the survival is 93% (inactive).

Consider `Cc1ccc(-c2nnn3c2nc(N2CCC(C)CC2)c2ccccc23)cc1`, for which the survival was -6% (active).

Consider `CCOc1ccccc1NC(=O)C1=C(C)Nc2ncnn2C1c1cccs1` (stereo not drawn), for which the survival is 37% (active).

Consider `CCCCn1cc2c(c1-c1ccc(Br)cc1)c(=O)n(C)c(=O)n2C`, for which the survival was 58% (inactive).

For `CCn1c(=O)c2cc(C(=O)NCCc3ccc(OC)c(OC)c3)sc2c2ccccc21`, the survival is 42% (active).

Regarding `CCOc1ccc(S(=O)(=O)NCC(c2ccc(N(C)C)cc2)N2CCc3ccccc32)cc1` (stereo not drawn), the survival is 49% (inactive).

In the case of `Cc1occc1C(=O)NN=C1c2ccccc2-c2ccccc21`, the survival was 69% (inactive).

`Cc1ccccc1CNC(=O)CCCn1c(=O)c2cccn2c2ccccc21`: the survival was 68% (inactive).

On to `CCc1ccc(S(=O)(=O)Nc2cc3c(cc2C)n(C)c(=O)c(=O)n3C)cc1`, for which the survival is 64% (inactive).

As to `CCOC(=O)c1ccc(NC(=O)c2c(NCc3cccs3)sc3c2CCCCC3)cc1`, the survival is 104% (inactive).

Consider `COc1ccc(OCC(=O)OCc2cc(=O)n3nc(-c4cccs4)sc3n2)cc1`, for which the survival is 94% (inactive).

`CCOC(=O)CSc1nc2c([nH]c3ccccc32)c(=O)n1-c1ccc(OCC)cc1`: the survival is 99% (inactive).

Take `CCN(CC)C(=O)CSc1nc2cc3c(cc2c(=O)n1CCCCCC(=O)NCc1ccc(OC)cc1)OCO3`: the survival is -1% (active).

With `COc1ccc(N2CCN(c3ncnc4c3cnn4-c3ccc(C)c(Cl)c3)CC2)cc1`, the survival was 96% (inactive).

As for `COc1ccc(C2c3c(-c4ccccc4O)n[nH]c3C(=O)N2CCc2ccccc2)cc1` (stereo not drawn), the survival was 21% (active).

As to `CCc1ccc(NC(=O)Cc2c(C(=O)O)c(C)cn2C)cc1`, the survival is 87% (inactive).

Consider `Cc1ccccc1Nc1c(-c2ccc(Cl)cc2)nc2c(C)cccn12`, for which the survival is 69% (inactive).

As for `CCOC(=O)CC(NC(=O)Cn1nnc(-c2ccc(C(F)(F)F)cc2)n1)c1ccccc1Cl` (stereo not drawn), the survival is 73% (inactive).

Turning to `CCOC(=O)C1CCN(c2cc3c(cc2NC(=O)c2ccc(Cl)cc2)n(C)c(=O)n3C)CC1`, the survival is 93% (inactive).

On to `O=C(COc1ccc(F)cc1)Nc1nnc(S(=O)(=O)N2CCc3ccccc32)s1`, for which the survival is 17% (active).

For `CCCC(=O)NC(C)c1nc2ccccc2n1Cc1ccccc1` (stereo not drawn), the survival was 101% (inactive).

For the compound `CCOC(=O)c1cc(C(=O)OCC)c(=S)[nH]c1O`, the survival is 98% (inactive).

With `COc1cc2nc(NCc3ccc(C)cc3)n3nc(-c4ccccc4)nc3c2cc1OC`, the survival was 61% (inactive).

As to `COc1ccc(N2CCN(C(=O)C3CCN(S(=O)(=O)Cc4ccccc4)CC3)CC2)cc1`, the survival was 78% (inactive).

`C=Cn1c(C)c(C(C#N)=C(C#N)C#N)c2c1CCCC2`: the survival is 2% (active).
